# Assay outcomes from PubChem.
# Sfp inh: qHTS Assay for Inhibitors of Bacillus subtilis Sfp phosphopantetheinyl transferase (PPTase) | 4'-phosphopantetheinyl transferase ffp (Bacillus subtilis), Q9F4F7 | Biochemical Sfp PPTase activity, qHTS | Potency, µM, for inactives: largest response in the series, negative = inhibition, actives largely listed as inhibitors | 310,000 tested, 3.5% active | AID 1490, 2009;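 further: the enzyme is Sfp with the accession as filed and its product quenches rhodamine fluorescence; 0% = enzyme reaction without inhibitor and -100% = no enzyme wells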
#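 Fluorescence-quenching assay with 15 nM Sfp, 5 uM rhodamine-CoA and 12.5 uM BHQ-2-labelled ybbR peptide in pH 7.6 Hepes/MgCl2 buffer. Enzyme was pre-incubated with compound for 15 min at room temperature. Rate was taken from the 30-min fluorescence change (525/598 nm).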
# BAZ2B inh: qHTS Assay for Inhibitors of BAZ2B | Bromodomain adjacent to zinc finger domain protein 2B (Homo sapiens), Q9UIF8 | 360,000 tested, 4.4% active | AlphaScreen BAZ2B-H3K14Ac peptide displacement | AID 504333, 2011 | Potency, µM (top dose mostly 114 µM), inactives show at the highest dose activity change, negative = inhibition, most hits filed as inhibitors; further: on the % scale 0 is the no-effect control and ±100 the full control effect; nearly all actives have a fitted effect of over 60% in size
#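 AlphaScreen displacement: compounds (up to 110uM) incubated 30 min at room temperature with a preformed 50 nM BAZ2B/50 nM biotinylated H3K14Ac peptide complex in PBS pH 7.4 with Tween-20. Donor and acceptor beads at 10 ug/mL final added, 20 min light-protected before reading.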
# JMJD2A Tudor inh: qHTS Assay for Inhibitors of JMJD2A-Tudor Domain; AlphaScreen JMJD2A-Tudor / H3K4me3 peptide binding; Potency, µM (highest dose often 114 µM), for inactives: at the top dose activity change, negative = inhibition, hits mostly inhibitors; 390,000 tested, 4.4% active; AID 504339, 2011; further: on the % scale 0 is the no-effect control and ±100 the full control effect; nearly all actives have a fitted effect of over 50% in size
# L3MBTL1 block: qHTS Assay for the Inhibitors of L3MBTL1; Lethal(3)malignant brain tumor-like protein 1 (Homo sapiens), Q9Y468; AlphaScreen L3MBTL1–H3K9me1 peptide binding; Potency, µM (highest dose often 57.1 µM), for inactives: at the top dose activity, negative = inhibition, usual class: inhibitors; 230,000 tested, 0.66% active; AID 485360, 2010; further: on the % scale 0 is the no-effect control and ±100 the full control effect; nearly all actives have a fitted effect of over 60% in size
#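 L3MBTL1 (50 nM) pre-complexed 30 min with biotinylated H3(1-15)K9me1 peptide (75 nM), then compounds added for 30 min at room temperature; AlphaScreen streptavidin donor/nickel chelate acceptor beads (10 ug/mL final) read after 30 min dark incubation.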
# G9a block: qHTS Assay for Inhibitors of Histone Lysine Methyltransferase G9a | 350,000 tested, 8.8% active | G9a H3K9 monomethylation, AlphaScreen, 2 h | Potency, µM (highest dose often 102 µM), inactives show at the highest dose activity, negative = inhibition, actives largely listed as inhibitors; further: on the % scale 0 is the no-effect control and ±100 the full control effect; nearly all actives have a fitted effect of over 75% in size
# Target sequence (Q96KQ7 913-1193 limits assumed): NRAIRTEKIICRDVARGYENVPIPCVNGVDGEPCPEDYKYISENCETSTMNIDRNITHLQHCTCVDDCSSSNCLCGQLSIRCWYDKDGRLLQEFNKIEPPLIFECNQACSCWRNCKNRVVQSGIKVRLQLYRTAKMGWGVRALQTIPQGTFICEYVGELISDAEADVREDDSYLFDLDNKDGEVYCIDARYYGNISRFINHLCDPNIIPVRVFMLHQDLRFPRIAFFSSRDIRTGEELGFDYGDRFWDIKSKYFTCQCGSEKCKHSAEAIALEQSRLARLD
#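 Readings reflect AlphaScreen signal from monomethyl-H3K9 antibody detection. HMT at 20 nM; substrate b-H3K9 500 nM; cofactor SAM 20 uM; 2 h RT reaction; compounds tested as titrations in qHTS with 15 min preincubation.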
# HP1b chromo inh: HTS for Inhibitors of HP1-beta Chromodomain Interactions with Methylated Histone Tails | AlphaScreen HP1-beta / biotin-H3K9me3 peptide binding | Potency, µM (doses to about 114 µM), for the others: at the top dose activity change, negative = inhibition, usual class: inhibitors | 390,000 tested, 0.56% active | Chromobox protein homolog 1 (Homo sapiens), P83916 | AID 540317, 2011; further: nearly all actives have a fitted effect of over 70% in size
# Target sequence (P83916 whole entry, looked up): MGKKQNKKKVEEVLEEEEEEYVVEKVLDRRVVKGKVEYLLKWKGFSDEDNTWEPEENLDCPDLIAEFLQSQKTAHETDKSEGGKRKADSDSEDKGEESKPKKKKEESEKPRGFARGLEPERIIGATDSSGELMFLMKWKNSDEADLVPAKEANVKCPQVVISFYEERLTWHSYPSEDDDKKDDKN
#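 HP1-beta protein (50 nM final) preincubated 30 min at room temperature with biotinylated H3(1-18)K9me3 peptide (50 nM) in PBS pH 7.4, 0.01% Tween-20, then compound added for 30 min. AlphaScreen streptavidin donor/nickel chelate acceptor beads (10 ug/mL final), 30 min dark, luminescence read.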
# * = called active by the depositor; ? = inconclusive; nt = not tested or not shown; [ ] = remark or other dose. Shown are actives, neighbours in structure and some others; about 12% of the full set was active somewhere. The call rests on the fitted dose curve; in most records, active means well fitted curve in the direction sought with a large enough effect; inconclusive means small, poorly fitted or top-dose-only effect, or another doubt; inactive means no such curve, though single readings can be large; an effect the other way counts as inactive or inconclusive. Potency means the concentration at half of the fitted maximal effect.
SMILES,Sfp inh,BAZ2B inh,JMJD2A Tudor inh,L3MBTL1 block,G9a block,HP1b chromo inh
Cc1cc(SCC(=O)c2ccccc2)nc(=O)[nH]1,10%,-22%,-31%,nt,22µM*,-7%
CCOc1ccc(N2CC(C(=O)Nc3ccc(OC)c(S(=O)(=O)N4CCCCC4)c3)CC2=O)cc1 (configuration not stated),7%,-36%,-30%,-3%,79µM*,0%
CC#C[C@]1(O)CC[C@H]2C3CCC4=CC(=O)CCC4=C3[C@@H](c3ccc(N(C)C)cc3)C[C@@]21C (some centres not stated),3%,nt,nt,nt,2.8µM*,nt
O=[N+]([O-])c1ccc(-c2csc(N/N=C/c3cccnc3)n2)cc1,-3%,?,-17%,-6%,nt,4%
CCOC(=O)c1ccccc1NC(=O)Cn1c(=O)n(-c2ccc(CC)cc2)c(=O)c2c(C)c(C(=O)N(C)C)sc21,nt,-9%,-17%,nt,-13%[59 µM],17%
CCCC(=O)N1CCN(c2nc3ccc(F)cc3s2)CC1,nt,-1%,3%,nt,9%[59 µM],17%
CCCN1CNc2c(c(=O)[nH]c(=S)n2CCc2cccc(C)c2C)C1,nt,nt,-7%,nt,nt,31%
Cc1nc(SC(C)C(=O)c2c(N)n(C)c(=O)n(C)c2=O)c2c(C)c(C)sc2n1 (configuration not stated),nt,-10%,?,-7%,7.1µM*,12%
CCOC(=O)c1c(NC(=O)CSc2nc3ccccc3s2)sc(C)c1C,1%,2%,-11%,5%,-6%,57%
O=P(O)(O)O[C@@H]1[C@H](O)[C@H](O)[C@@H](OP(=O)(O)O)[C@H](OP(=O)(O)O)[C@H]1O,16%,nt,nt,nt,30%[59 µM],nt
COc1cc(/C=N/n2c(-c3ccc4c(c3)NC(=O)CO4)csc2=Nc2cccc(C)c2)ccc1O,-27%,8.9µM*,?,?,10µM*,?
CC(C)CN(C(=O)CSc1nnc(-c2cccs2)n1N)c1c(N)n(Cc2ccccc2)c(=O)[nH]c1=O,nt,7%,-8%,-7%,50µM*,26%
CC1=C(C(=O)NCCc2ccc(Cl)cc2)C2(CCCCC2)OC1=O,nt,4%,3%,nt,3%[59 µM],49%
N#C/C(=N\Nc1cccc2ccccc12)c1nnc2n1CCCCC2,?,?,-35%,-45%,1.8µM*,21%
Cc1cc(/C=N/Nc2nc(N)ncc2[N+](=O)[O-])c(C)n1-c1ccccc1F,50µM*,-13%,nt,nt,28%[59 µM],nt
CC(Cc1cccs1)NC(=S)Nc1ccc(F)cc1 (configuration not stated),0%,8%,-8%,6%,14%[59 µM],35%
COC(=O)c1ccc(COc2ccc(/C=N/Nc3cccc(C(=O)O)c3)cc2)cc1,5%,?,56µM*,25µM*,8.9µM*,?
Cc1c(C)n(C)c2ccc(C(=O)NCCCN3CCN(C)CC3)cc12,11%,-23%[57.1 µM],?,nt,?,6%
CCCCc1n[nH]c(=S)n1Cc1ccc(C)cc1,-5%,-23%,14µM*,2%,1.8µM*,-8%
COC(=O)CCC(=O)OC1(C)C(=O)C=C2C=C(CCCNC(=O)OC(C)(C)C)OC=C2C1=O (configuration not stated),5%,nt,nt,nt,nt,nt
COc1ccc(/C=N/N=C2/CC(C)(C)Cc3n[nH]c(=O)cc32)cc1,?,-30%,-4%,-10%,35µM*,41%
Cc1ccccc1NC(=S)/C(=C(\[O-])c1cc(C)n(Cc2ccccc2Cl)c1C)[n+]1ccccc1,-6%,40µM*,35µM*,nt,50µM*,?
COc1ccccc1Nc1nnc(SCc2nnc(-c3cc(OC)c(OC)c(OC)c3)o2)s1,-3%,-28%,?,-12%,14µM*,6%
Cn1c(=O)c2c(nc(CN3CCOCC3)n2CCc2ccccc2)n(C)c1=O,14%,-15%,-2%,-3%,?,23%
Cc1ccc(OCCN(C)C)c([N+](=O)[O-])c1,-1%,?,8.9µM*,0%,?,?
SMILES,Sfp inh,BAZ2B inh,JMJD2A Tudor inh,L3MBTL1 block,G9a block,HP1b chromo inh
Cc1cc(O)c(C(=O)Nc2cccc(Cl)c2)c(=O)n1C,15%,-5%,0%,nt,50µM*,41%
Cc1oc(/N=C/c2c(O)ccc3ccccc23)c(C#N)c1C,-20%,nt,nt,-9%,1.6µM*,nt
Cc1nn(C(=O)c2ccccc2)c(C)c1Sc1ccc(Cl)cc1,nt,209%,106%,nt,163%[59 µM],107%
Cn1c(=O)c2[nH]c(CN3CCCCC3)nc2n(C)c1=O,nt,nt,4µM*,nt,nt,?
CC(C)(C)C(=O)c1sc2nc(-c3cccs3)cc(C(F)(F)F)c2c1N,22µM*,23%,43%,49%,?,173%
COC(=O)c1ccc(-c2ccc(/C=N/NC(=O)Cc3nnc(N)s3)o2)cc1,56µM*,-23%,-26%,-14%,?,20%
O=C(CSc1ncccn1)NCc1ccccc1,8%,1%,-8%,-2%,-2%[59 µM],20%
CC(C)CNS(=O)(=O)c1cc(C(=O)O)c(Cl)cc1Cl,?,-36%,1%[11.4 µM],6%,?,19%
CCOc1cc2nc(-c3ccc(OC)c(OC)c3)nc(N3CC(C)OC(C)C3)c2cc1OC (configuration not stated),1%,-3%,nt,-2%,nt,nt
CC1CCc2c(sc3nc(-c4cc5cc(Br)ccc5oc4=O)[nH]c(=O)c23)C1 (configuration not stated),nt,-9%,-8%,nt,-11%[59 µM],31%
CC(C)(C)N1C(=O)[C@H]2[C@H]3[C@H](O)[C@H](O)C/C(=N/NC(=O)OCc4ccccc4)[C@@H]3CC[C@@H]2C1=O,1%,nt,nt,nt,nt,nt
COc1ccc(Cl)cc1NC(=O)CCN1C(=O)c2ccccc2Sc2ncccc21,nt,-8%,-24%,nt,-7%[59 µM],-3%
COc1ccc(C2Nc3ccccc3C(=O)N2Cc2ccccc2)cc1COc1ccc(NC(=O)c2ccccc2)cc1 (configuration not stated),nt,nt,-26%,nt,nt,nt
CC(=O)Oc1cccc(N2C(=O)C3C4C=CC(C4=C(C)C)C3C2=O)c1 (configuration not stated),56µM*,-5%,?,nt,-40%[2.33 µM],?
COCCNc1oc(/C=C/c2ccc(F)cc2)nc1C#N,nt,-14%,-1%,nt,5%[59 µM],20%
COc1ccc(CNC(=O)COc2cc(O)c3c(c2)OC(C)(C)CC3=O)c(OC)c1,0%,9%[57.1 µM],89µM*,-2%,nt,2%
COc1cc(C(=O)Nc2nonc2-c2ccc(Cl)cc2)cc(OC)c1OC,nt,1%,-18%,nt,-3%[59 µM],27%
COc1ccccc1C(=O)/C=C/c1ccc(N2CCCCC2)c([N+](=O)[O-])c1,1%,6.3µM*,8.9µM*,?,13µM*,32µM*
